# Compound activity (PubChem BioAssay)
# AID504770: growth inhibitors of E. coli YBA685 in a screen for V. cholerae RctB (chromosome II replication) inhibitors | E. coli YBA685 rctB-dependent plasmid, OD600 growth, 3 h; stronger effect = lower value | AID 504770 | z-score (test concentration not listed) | hit rate 0.27% among 130,000; in the data active means z-score below about -2, passing the limit was not always enough
# PV pol inh: inhibitors of poliovirus RNA polymerase binding and polymerization; % elongation, % (compound at 16.7 µg/mL); P03300; poliovirus polymerase elongation, fluorescence polarization; stronger effect = lower value; hit rate 0.66% among 150,000; in the data active means % elongation below about 90%
# MbtI inh: inhibitors of Mycobacterium tuberculosis siderophore enzyme MbtI. P9WFX0. purified MbtI enzyme, fluorescence intensity read-out. inhibition, % (concentration not given with the values). hit rate 0.89% among 100,000; in the data active means inhibition mostly above about 56%, no sharp cut-off; inactive means mostly below about 77%
# Mtb MenB inh: inhibitors of Mycobacterium tuberculosis MenB enzyme; inhibition, % (test concentration not listed); P9WNP5; MenB enzyme assay, absorbance read-out; hit rate 0.43% among 100,000; AID 540299; in the data active means inhibition above about 21%, passing the limit was not always enough
# Target sequence (P9WNP5 whole entry, looked up): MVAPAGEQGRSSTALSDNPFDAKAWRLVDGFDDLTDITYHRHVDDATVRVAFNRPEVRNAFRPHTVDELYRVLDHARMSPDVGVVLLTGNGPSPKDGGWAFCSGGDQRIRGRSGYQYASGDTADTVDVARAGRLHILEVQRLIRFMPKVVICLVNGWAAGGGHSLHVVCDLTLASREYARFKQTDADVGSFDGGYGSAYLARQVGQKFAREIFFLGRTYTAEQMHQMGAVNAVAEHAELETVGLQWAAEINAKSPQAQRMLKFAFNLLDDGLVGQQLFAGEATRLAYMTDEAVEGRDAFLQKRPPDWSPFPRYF
# * marks the source's active call; other numbers are inactive results; / = no result given. Most compounds without a hit are left out; they make up all but 1.5% or so of the library.
SMILES,AID504770,PV pol inh,MbtI inh,Mtb MenB inh
COc1cc2c(cc1OC)C(C)N(C(=O)CN1C(=O)CCc3ccccc31)CC2 (centres undefined),-2.9*,102.0,-6.2,-11.5
CC(=O)Nc1scc(C)c1-c1nc2ccccc2s1,-0.85,/,/,/
Cc1oc2ccc(OCc3cccc(F)c3)cc2c1C(=O)O,-0.45,/,/,/
CC1=NN(c2cccc(C(=O)O)c2)C(=O)/C1=C/c1ccc(-c2cccc(Cl)c2C)o1,-0.45,90.0*,37.8,-16.8
COc1ccc(CCNC(=S)N2CCCC(C(F)(F)F)C2)cc1 (centres undefined),-0.5,80.0*,83.7*,-8.2
Cc1cc(C)c(C#N)c(SCC(=O)OC(C)C)n1,-0.65,99.0,-28.4,-24.0
Cc1ccc2[nH]c(=O)c(CN(Cc3ccccc3)C(=O)N(C)C)cc2c1,-0.35,102.0,-1.4,-24.8
O=S(=O)(Nc1ccccc1-c1ccccc1)c1cccs1,2.7,104.0,5.4,51.9*
COC(=O)C1=C(Nc2ccccc2NC(=O)c2ccccc2C(=O)O)CSC1,-0.95,105.0,18.8,-7.4
COc1ccc(/C=c2\sc3ncnn3c2=O)cc1,-0.3,89.0*,-9.8,-27.0
COc1ccc(OCC(=O)Sc2ccc(Cl)cc2)cc1,-0.2,81.0*,/,-20.1
CC1CCCC(C)N1Cn1nc2sc3ccccc3n2c1=S (centres undefined),-0.45,99.0,97.6*,3.6
CCOc1ccccc1Nc1nnc(SCC(=O)NC(C)(C#N)C2CC2)s1 (centres undefined),-0.85,99.0,0.9,3.5
COc1ccc(Cl)cc1-n1nnc(-c2nc(-c3ccccc3)no2)c1C,/,102.0,/,/
CCc1ccc2[nH]c(=O)c(CN(Cc3ccccc3)Cc3nnnn3C3CCCC3)cc2c1,0,103.0,-17.2,-28.8
CCN1CSC(=S)N(CC)C1,-2.5*,101.0,-5.7,-17.4
COC(=O)/C(=C(/O)CSc1nnc(C)n1C1CCCCC1)c1nc2ccccc2[nH]1,-1.3,99.0,7.5,-7.5
Cc1c(C(=O)N2CCOCC2)oc2c1-c1nn(CC(=O)NCc3cccc(F)c3)cc1CC2,/,84.0*,/,/
CCOC(=O)c1c(NC(=O)c2cc(-c3ccc(Br)cc3)on2)sc(C)c1C,/,89.0*,/,/
COc1ccccc1NS(=O)(=O)c1ccc2oc(=S)n(CN(C)CCC#N)c2c1,-0.3,85.0*,4.6,-18.2
CC(C)n1nnnc1SCC(=O)c1ccc(F)cc1,-0.3,101.0,0.1,27.8*
CCn1c(CSc2ncccn2)nc2cc(C(=O)O)ccc21,-0.2,86.0,7.6,-22.6
N#CC1(c2nc3ccccc3[nH]2)Cc2ccccc2N2CCCCC21 (centres undefined),-0.25,111.0,-13.7,-1.6
O=C(c1ccc(-n2nc(C(F)(F)F)c3c2-c2ccoc2CC3)cc1)N1CCCc2ccccc21,0.3,99.0,-2.4,-2.5
C=CCSc1nnc(NC(=O)NC2CCCCC2)s1,-2.8*,105.0,-10.0,-17.4
SMILES,AID504770,PV pol inh,MbtI inh,Mtb MenB inh
Cc1cc(C)c(/C=N/NC(N)=O)c(C)c1/C=N/NC(N)=O,-3.25*,102.0,-13.9,2.3
O=C(O)c1ccc(Br)c(C(=O)O)c1,-0.5,102.0,/,-8.3
CCN(CC)S(=O)(=O)c1ccc(N2CCN(c3ccccc3F)CC2)nc1,-0.25,100.0,16.4,10.6
O=C(c1cc2ccccc2oc1=O)N1CCCC1,-0.35,98.0,24.8,37.8
CCOC(=O)c1c(NC(=S)Nn2cnnc2)sc2c1CCCCCC2,-0.75,98.0,89.2*,-40.8
CCCN1C(=O)NC(CCC(=O)O)C1=O (centres undefined),-0.1,102.0,-5.3,-16.8
CC(C)(C)c1cc(C(F)(F)F)nc(SCCNC(=O)c2cnn3cccnc23)n1,-0.05,101.0,-15.0,34.4*
Cc1noc(C)c1CSc1ccccc1C(=O)NC(C)c1ccc(-n2ccnc2)cc1 (centres undefined),-0.25,98.0,99.2*,4.8
O=C(Nc1ncnc2sc3c(c12)CCC3)c1ccccc1,-0.45,/,/,/
CCOC(=O)c1c(NC(=O)c2cc(-c3cccc(Cl)c3)on2)sc(C)c1C,/,96.0,/,/
COc1ccccc1N1CCN(C(=O)c2ccc[nH]c2=S)CC1,1.45,101.0,81.1*,-35.6
Cc1ccc(S(=O)(=O)Nc2cc(Sc3ncn[nH]3)c(O)cc2C)cc1,0.7,111.0,53.9*,3.0
CCn1c2ccccc2c2cc(NC(=O)C(C)OC(=O)c3cccn3C)ccc21 (centres undefined),0.4,20.0*,16.6,-13.5
N#Cc1ccc(CSc2nnc(-c3cccs3)n2CC2CCCO2)cc1 (centres undefined),-2.5*,107.0,11.2,-17.0
COC(=O)C(C#N)=C(SC)SC,-1.55,93.0,82.8*,25.5
CN(C(=O)c1ccccc1C(=O)O)C1CCCCC1,-0.6,100.0,-3.4,-20.8
S=C(Nc1cccc(Cl)c1)Nc1cccc(Cl)c1,0.4,102.0,5.7,-5.3
CC(=O)Nc1ccc(C(=O)CSc2nnnn2C(C)C)cc1,0.1,102.0,9.6,-27.9
COc1ccc(S(=O)(=O)Nc2ccc(O)c(Sc3ncn[nH]3)c2)cc1,-0.9,101.0,8.0,-7.6
